Assay results from PubChem BioAssay (NCATS).
A number with no mark means an inactive call. Results filed as inconclusive are left out. This is one part of the list. A call without a number means that no potency is given here. The source made the active and inactive calls. Unless noted, the call rests on the fitted dose curve; in most records, active means well fitted curve in the direction sought with a large enough effect; inconclusive means small, poorly fitted or top-dose-only effect, or another doubt; inactive means no such curve, though single readings can be large; an effect the other way counts as inactive or inconclusive.

Assays:
[1] = target: Rap guanine nucleotide exchange factor 3 (Homo sapiens) (UniProt O95398); assay: Confirmatory qHTS for agonist of cAMP-regulated guanine nucleotide exchange factor 3 (EPAC1) (AID 1645881); further: nearly all actives have a fitted effect of over 75% in size; further: potency means the concentration at half of the fitted maximal effect
[2] = target: Rap guanine nucleotide exchange factor 4 (Homo sapiens) (UniProt Q8WZA2); assay: Confirmatory qHTS for antagonist of cAMP-regulated guanine nucleotide exchange factor 4 (EPAC2) (AID 1645885); further: nearly all actives have a fitted effect of over 25% in size; further: potency means the concentration at half of the fitted maximal effect
[3] = target: Rap guanine nucleotide exchange factor 3 (Homo sapiens) (UniProt O95398); assay: Counterscreen qHTS for antagonist of cAMP-regulated guanine nucleotide exchange factor 3 (EPAC1) (AID 1645888);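 further: fluorescence loss as bound BODIPY-GDP is released from Rap1B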
Method in brief: (§1)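 Rap1B–BODIPY-GDP (250 nM) with 50 uM GDP; compounds pin-transferred to 9.74 nM–152 uM final (activator) or from 7.32 nM upwards (inhibitor). Fluorescence Ex/Em 480/540 nm read at 5 and 30 min, then after adding cAMP or buffer, at room temperature.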

[4] = target: Rap guanine nucleotide exchange factor 4 (Homo sapiens) (UniProt Q8WZA2); assay: Confirmatory qHTS for agonist of cAMP-regulated guanine nucleotide exchange factor 4 (EPAC2) (AID 1645884);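 further: nucleotide exchange releases bodipy-GDP from Rap1 and this lowers its fluorescence; nearly all actives have a fitted effect of over 65% in size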; further: potency means the concentration at half of the fitted maximal effect
[5] = target: Rap guanine nucleotide exchange factor 3 (Homo sapiens) (UniProt O95398); assay: Counterscreen qHTS for agonist of cAMP-regulated guanine nucleotide exchange factor 3 (EPAC1) (AID 1645889); further: nearly all actives have a fitted effect of over 40% in size
Method in brief: as §1

[6] = target: Flap endonuclease 1 (Homo sapiens) (UniProt P39748); assay: qHTS Assay for the Inhibitors of FEN1: Confirmatory Assay for Cherry-picked Compounds (AID 720498); details: FEN1 flap cleavage, TAMRA/BHQ2 fluorogenic DNA substrate; further: potency means the concentration at half of the fitted maximal effect; nearly all actives have a fitted effect of over 60% in size
Method in brief: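 FEN1 at 10 nM was preincubated with compound for 15 min at room temperature, then 50 nM (final) double-flap DNA substrate was added. TAMRA fluorescence released from the BHQ-2-quenched flap was read at 0 and 15 min (ex 525/em 598 nm).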

[7] = AP1 Signaling Pathway (AID 357; active means well fitted curve in either direction with a large enough effect, not every such curve was filed as active); details: ME-180 AP-1-bla reporter, EGF-induced, beta-lactamase ratio, 5 h; at 7.69 µM (top of the series) unless noted
Method in brief: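 AP-1-bla ME-180 cells with beta-lactamase reporter under AP-1 response element, stimulated with EC50 EGF; compounds titrated, 5 hours at 37 degrees Celsius. CCF4 read at 460/530 nm ratio; positive and negative modulators judged by AC50.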

[8] = Stat Signaling Pathway (AID 446; active means well fitted curve in either direction with a large enough effect, not every such curve was filed as active;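 further: ME-180 cervical cancer cells given 40 pM IL-6 alongside compound; SIE-controlled beta-lactamase reporter measured as 460/530 nm FRET emission ratio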)
Method in brief: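 Screening format detects activators and inhibitors alike: ME-180 SIE-bla cells stimulated at 40 pM IL-6 for 5 hrs with compound, then dual-emission beta-lactamase read at 405 nm excitation.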

[9] = target: Glucocorticoid receptor (Homo sapiens) (UniProt P04150); assay: GR-GFP Redistribution (AID 450;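 active means compounds whose dose series gives a full or clear partial fitted curve of increased nuclear translocation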; further: potency means the concentration at half of the fitted maximal effect); details: U2OS GR-GFP nuclear translocation, laser cytometry, 2 h
[10] = target: Tumor susceptibility gene 101 protein (Homo sapiens) (UniProt Q99816); assay: qHTS Assay for Iinhibitors of HIV-1 Budding by Blocking the Interaction of PTAP/TSG101: Hit Validation (AID 651600); further: potency means the concentration at half of the fitted maximal effect; nearly all actives have a fitted effect of over 70% in size
Method in brief: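 Tsg101 binding domain 10 uM + FITC-PTAP peptide 50 nM (final), 10 mM HEPES pH 7.5/0.15 M NaCl/0.01% Tween 20/3 mM EDTA/0.1 mM TCEP; 20 min RT; FP read, FITC filters.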

Sequence of Rap guanine nucleotide exchange factor 4 (Homo sapiens) (Q8WZA2 whole entry, looked up): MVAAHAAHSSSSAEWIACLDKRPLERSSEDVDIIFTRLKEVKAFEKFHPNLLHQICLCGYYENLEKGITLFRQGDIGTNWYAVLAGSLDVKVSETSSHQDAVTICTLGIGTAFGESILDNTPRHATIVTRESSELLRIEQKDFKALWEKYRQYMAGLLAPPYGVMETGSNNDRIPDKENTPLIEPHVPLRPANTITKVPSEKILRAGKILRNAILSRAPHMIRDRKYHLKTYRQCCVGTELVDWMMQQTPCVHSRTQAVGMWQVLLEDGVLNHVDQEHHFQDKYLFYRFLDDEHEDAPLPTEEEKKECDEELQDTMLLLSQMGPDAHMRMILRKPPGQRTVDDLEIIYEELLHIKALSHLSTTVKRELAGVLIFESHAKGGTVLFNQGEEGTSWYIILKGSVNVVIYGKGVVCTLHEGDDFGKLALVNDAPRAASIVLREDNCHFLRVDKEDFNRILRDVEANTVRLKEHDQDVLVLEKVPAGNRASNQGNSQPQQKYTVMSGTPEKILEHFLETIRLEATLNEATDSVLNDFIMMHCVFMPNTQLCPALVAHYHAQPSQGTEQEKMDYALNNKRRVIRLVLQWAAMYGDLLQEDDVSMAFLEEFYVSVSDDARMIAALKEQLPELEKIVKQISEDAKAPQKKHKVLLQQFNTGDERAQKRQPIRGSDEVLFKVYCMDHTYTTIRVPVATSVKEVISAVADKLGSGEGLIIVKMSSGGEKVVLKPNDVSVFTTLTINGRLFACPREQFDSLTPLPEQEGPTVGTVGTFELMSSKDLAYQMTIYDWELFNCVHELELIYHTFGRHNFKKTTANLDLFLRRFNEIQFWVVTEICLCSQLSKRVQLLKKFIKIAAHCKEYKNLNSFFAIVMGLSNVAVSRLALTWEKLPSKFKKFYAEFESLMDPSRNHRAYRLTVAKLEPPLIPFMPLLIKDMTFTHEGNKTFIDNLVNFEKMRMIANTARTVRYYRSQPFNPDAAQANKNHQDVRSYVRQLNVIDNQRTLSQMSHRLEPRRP
Sequence of Rap guanine nucleotide exchange factor 3 (Homo sapiens) (O95398 whole entry, looked up): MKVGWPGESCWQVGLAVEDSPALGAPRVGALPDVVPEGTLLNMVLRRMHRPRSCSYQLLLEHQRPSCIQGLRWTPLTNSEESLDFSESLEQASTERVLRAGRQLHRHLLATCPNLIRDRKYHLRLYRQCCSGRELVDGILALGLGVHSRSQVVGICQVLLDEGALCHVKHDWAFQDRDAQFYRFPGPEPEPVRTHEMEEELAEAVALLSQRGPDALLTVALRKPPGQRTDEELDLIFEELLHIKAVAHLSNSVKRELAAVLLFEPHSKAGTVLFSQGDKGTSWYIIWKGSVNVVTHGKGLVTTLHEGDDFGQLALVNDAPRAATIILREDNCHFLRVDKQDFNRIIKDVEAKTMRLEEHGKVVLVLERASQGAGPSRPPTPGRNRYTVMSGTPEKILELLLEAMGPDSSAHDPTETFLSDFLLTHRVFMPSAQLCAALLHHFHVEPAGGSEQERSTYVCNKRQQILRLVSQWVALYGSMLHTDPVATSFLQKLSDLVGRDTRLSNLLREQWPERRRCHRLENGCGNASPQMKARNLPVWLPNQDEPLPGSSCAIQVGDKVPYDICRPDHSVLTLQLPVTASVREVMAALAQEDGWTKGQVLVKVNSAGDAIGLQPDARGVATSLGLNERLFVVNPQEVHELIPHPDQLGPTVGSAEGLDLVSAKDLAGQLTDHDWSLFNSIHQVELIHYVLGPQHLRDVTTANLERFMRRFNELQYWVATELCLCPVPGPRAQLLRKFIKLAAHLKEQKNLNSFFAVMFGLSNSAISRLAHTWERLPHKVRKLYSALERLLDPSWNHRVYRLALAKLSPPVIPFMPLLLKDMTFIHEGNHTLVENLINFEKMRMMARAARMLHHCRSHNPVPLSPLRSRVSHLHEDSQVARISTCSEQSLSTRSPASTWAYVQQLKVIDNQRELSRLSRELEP
Sequence of Flap endonuclease 1 (Homo sapiens) (P39748 whole entry, looked up): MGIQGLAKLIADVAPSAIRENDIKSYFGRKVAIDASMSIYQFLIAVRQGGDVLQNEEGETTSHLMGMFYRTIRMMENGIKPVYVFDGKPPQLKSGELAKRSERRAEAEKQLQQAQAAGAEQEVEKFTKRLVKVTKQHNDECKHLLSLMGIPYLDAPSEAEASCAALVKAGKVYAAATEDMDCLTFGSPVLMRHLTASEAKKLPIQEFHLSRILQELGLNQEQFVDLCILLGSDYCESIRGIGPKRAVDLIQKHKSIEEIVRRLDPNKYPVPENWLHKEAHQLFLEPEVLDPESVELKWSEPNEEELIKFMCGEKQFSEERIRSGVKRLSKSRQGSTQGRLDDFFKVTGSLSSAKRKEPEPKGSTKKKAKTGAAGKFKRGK
Sequence of Tumor susceptibility gene 101 protein (Homo sapiens) (Q99816 whole entry, looked up, the tested form may be a part): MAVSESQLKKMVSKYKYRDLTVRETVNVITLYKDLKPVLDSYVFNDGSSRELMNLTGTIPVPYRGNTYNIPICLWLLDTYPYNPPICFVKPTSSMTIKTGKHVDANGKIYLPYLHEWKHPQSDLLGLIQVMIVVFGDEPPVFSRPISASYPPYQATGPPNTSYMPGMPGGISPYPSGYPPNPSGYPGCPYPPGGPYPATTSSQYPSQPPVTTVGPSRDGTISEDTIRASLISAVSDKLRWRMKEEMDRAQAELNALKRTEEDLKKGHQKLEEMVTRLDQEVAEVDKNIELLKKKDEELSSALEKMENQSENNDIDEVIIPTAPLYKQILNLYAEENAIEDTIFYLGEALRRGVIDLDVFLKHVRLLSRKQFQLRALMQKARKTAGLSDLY
Sequence of Glucocorticoid receptor (Homo sapiens) (P04150 whole entry, looked up): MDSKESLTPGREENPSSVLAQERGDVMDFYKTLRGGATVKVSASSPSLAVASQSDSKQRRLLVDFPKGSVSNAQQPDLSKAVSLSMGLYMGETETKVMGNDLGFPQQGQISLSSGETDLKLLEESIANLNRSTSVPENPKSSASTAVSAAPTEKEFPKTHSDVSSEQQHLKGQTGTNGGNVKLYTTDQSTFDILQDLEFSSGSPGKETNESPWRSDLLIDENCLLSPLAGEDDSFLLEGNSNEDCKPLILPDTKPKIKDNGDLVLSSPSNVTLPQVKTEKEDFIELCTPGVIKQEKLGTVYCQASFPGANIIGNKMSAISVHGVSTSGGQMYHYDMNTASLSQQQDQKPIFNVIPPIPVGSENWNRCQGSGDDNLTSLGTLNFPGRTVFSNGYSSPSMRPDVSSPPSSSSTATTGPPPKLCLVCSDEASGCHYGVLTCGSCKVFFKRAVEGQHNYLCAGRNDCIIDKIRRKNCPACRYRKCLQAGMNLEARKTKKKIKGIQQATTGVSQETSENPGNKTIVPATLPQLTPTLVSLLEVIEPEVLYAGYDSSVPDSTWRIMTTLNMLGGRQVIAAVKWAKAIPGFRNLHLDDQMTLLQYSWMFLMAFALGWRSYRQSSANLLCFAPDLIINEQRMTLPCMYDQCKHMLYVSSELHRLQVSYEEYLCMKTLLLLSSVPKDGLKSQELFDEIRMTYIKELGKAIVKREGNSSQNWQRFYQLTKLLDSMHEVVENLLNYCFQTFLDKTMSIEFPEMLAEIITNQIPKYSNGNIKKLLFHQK

Question: What does the source list for N/C(CSc1nc(-c2ccccc2)c(-c2ccccc2)o1)=N\O?
Answer: Potency [1]: inactive; Potency [2]: 16.9 µM (active); Potency [3]: inactive

Question: With COC(=O)c1ccc(OCC2c3cc(OC)c(OC)cc3CCN2C(=O)c2ccc(OC)cc2)cc1 (stereo not given) as the compound, how does the Potency [1] read?
Answer: The Potency was “inactive”.

Question: And the Potency [2]?
Answer: Its Potency is “inactive”.

Question: What about the Potency [3] of the same compound?
Answer: Its Potency is “inactive”.

Question: For Cc1cccc(C)c1Nc1c(-c2ccc(Cl)s2)nc2ncccn12, which Potency [1] is on record?
Answer: The Potency was “inactive”.

Question: What about the Potency [2] of the same compound?
Answer: The Potency was “inactive”.

Question: What about the Potency [3] of the same compound?
Answer: Its Potency is “inactive”.

Question: Which Potency [1] does the source give for COc1ccc2c(c1)Cc1sc(NC(=O)c3ccccc3Br)nc1-2 here?
Answer: Its Potency is “inactive”.

Question: And the outcome [2]?
Answer: Its outcome is “inactive [at 12.7 µM]”.

Question: What about the Potency [3] of the same compound?
Answer: The Potency was “inactive”.

Question: Which Potency [1] does the source give for COc1ccc(-c2ccc(C(=O)NC(C)C)c3occc23)c(C)c1 here?
Answer: Its Potency is “inactive”.

Question: What about the Potency [2] of the same compound?
Answer: Its Potency is “inactive”.

Question: What about the Potency [3] of the same compound?
Answer: The Potency was “inactive”.

Question: For CC(=O)Nc1ccc(Nc2nnc(-c3ccc(O)cc3)c3ccccc23)cc1, which Potency [1] is on record?
Answer: The Potency was “inactive”.

Question: And the Potency [2]?
Answer: Its Potency is “inactive”.

Question: What about the Potency [3] of the same compound?
Answer: The Potency was “inactive”.

Question: With Cc1nc2ccccc2c2oc(C(=O)Nc3ccc4c(c3)OCCO4)cc12 as the compound, how does the Potency [1] read?
Answer: Its Potency is “inactive”.

Question: And the Potency [2]?
Answer: Its Potency is “inactive”.

Question: And the Potency [3]?
Answer: The Potency was “inactive”.

Question: With COc1ccc(C(=O)NCCn2cc(SCc3cccc(F)c3)c3ccccc32)cc1OC as the compound, how does the Potency [1] read?
Answer: Its Potency is “inactive”.

Question: What about the Potency [2] of the same compound?
Answer: The Potency was “inactive”.

Question: And the Potency [3]?
Answer: The Potency was “inactive”.

Question: Which results are given for COc1ccc(CN(C)C(=O)c2ccc(OCC(=O)Nc3cccc(C(F)(F)F)c3)c(OC)c2)c(OC)c1?
Answer: Potency [1]: inactive; Potency [4]: inactive; Potency [5]: inactive

Question: Which Potency [1] does the source give for O=C(O)c1ccc(COc2ccccc2/C=C2\NC(=O)N(Cc3ccc(F)cc3)C2=O)cc1 here?
Answer: The Potency was “inactive”.

Question: What about the Potency [4] of the same compound?
Answer: Its Potency is “inactive”.

Question: What about the Potency [5] of the same compound?
Answer: The Potency was “inactive”.

Question: What does the source list for N#C/C(=C\c1ccc(-c2ccccc2C(=O)O)o1)c1nc2ccccc2[nH]1?
Answer: Potency [1]: inactive; outcome [2]: inactive [at 12.7 µM]; Potency [3]: inactive

Question: Which results are given for O=C1CN(C(=O)c2c(F)cccc2Cl)C(c2ccc(F)cc2)c2cc(Br)ccc2N1 (stereo not given)?
Answer: Potency [1]: inactive; Potency [2]: inactive

Question: Which Potency [1] does the source give for CCOc1cc2c(cc1/C=C/c1noc(C)c1[N+](=O)[O-])OC(C)C2 (stereo not given) here?
Answer: The Potency was “inactive”.

Question: And the Potency [2]?
Answer: The Potency was “inactive”.

Question: What about the activity change, negative = inhibition [3] of the same compound?
Answer: Its activity change, negative = inhibition is -13.8% [at 30.8 µM].

Question: What does the source list for CCN(CC)S(=O)(=O)c1ccc2[nH]c(=O)cc(C(=O)Nc3ccc(C)c(S(=O)(=O)N(CC)CC)c3)c2c1?
Answer: Potency [1]: inactive; Potency [4]: inactive; Potency [5]: inactive

Question: For O=C(Cn1c(=O)c2ccccc2n(CC(=O)Nc2ccc(Cl)cc2)c1=O)NCCc1ccccc1, which Potency [1] is on record?
Answer: Its Potency is “inactive”.

Question: What about the Potency [2] of the same compound?
Answer: The Potency was “inactive”.

Question: What about the Potency [3] of the same compound?
Answer: The Potency was “inactive”.

Question: For CCN1/C(=C\c2ccc3ccccc3[n+]2CC)Sc2cc(C)ccc21, which Potency [6] is on record?
Answer: Its Potency is 21.3 µM (active).

Question: What about the Potency [1] of the same compound?
Answer: Its Potency is “inactive”.

Question: And the Potency [4]?
Answer: The Potency was “inactive”.

Question: Which results are given for COC(=O)C1CCN(c2nc3ccccc3nc2C(C#N)C(=O)NCCc2ccccc2)CC1 (stereo not given)?
Answer: activity change, negative = inhibition [7]: -19.5% [at 17.2 µM]; outcome [8]: inactive; Potency [9]: > 20.6 µM; Potency [1]: inactive; Potency [4]: inactive; Potency [5]: inactive

Question: What does the source list for CC(NC(=O)COC(=O)C1CCN(c2ccc(C(F)(F)F)cn2)CC1)c1ccc(Br)cc1 (stereo not given)?
Answer: Potency [1]: inactive; Potency [4]: inactive; Potency [5]: inactive

Question: Which Potency [1] does the source give for O=C(Nc1ncccc1O)c1c(O)c2ccccc2[nH]c1=O here?
Answer: Its Potency is “inactive”.

Question: What about the Potency [4] of the same compound?
Answer: Its Potency is 100 µM (active).

Question: And the Potency [5]?
Answer: Its Potency is “inactive”.

Question: With O=C(Nc1ccc(-c2cn3ccccc3n2)cc1)c1cccs1 as the compound, how does the Potency [1] read?
Answer: The Potency was “inactive”.

Question: What about the Potency [2] of the same compound?
Answer: Its Potency is “inactive”.

Question: And the Potency [3]?
Answer: Its Potency is “inactive”.

Question: What does the source list for CCn1c(SCC(=O)c2ccc(O)c(O)c2)nnc1-c1ccccc1OC?
Answer: Potency [1]: inactive; Potency [2]: 9.53 µM (active); Potency [3]: inactive

Question: For CCN1CCN(S(=O)(=O)c2ccc(Cl)c(C(=O)N(C)Cc3cccc(Cl)c3Cl)c2)CC1, which Potency [1] is on record?
Answer: The Potency was “inactive”.

Question: And the Potency [4]?
Answer: The Potency was “inactive”.

Question: And the Potency [5]?
Answer: The Potency was “inactive”.

Question: For Cc1cc[n+](-c2[nH]c(=O)sc2/C=N/N=C(\[O-])c2ccccc2)cc1, which Potency [1] is on record?
Answer: Its Potency is “inactive”.

Question: What about the Potency [2] of the same compound?
Answer: The Potency was “inactive”.

Question: For Cc1ccc2c(c1)N(Cc1cccc(Cl)c1)C(=O)c1cccnc1O2, which Potency [1] is on record?
Answer: The Potency was “inactive”.

Question: And the Potency [2]?
Answer: The Potency was 47.8 µM (active).

Question: What about the Potency [3] of the same compound?
Answer: The Potency was “inactive”.

Question: With O=C(c1ccccc1Cc1ccccc1)N1CCN(S(=O)(=O)c2ccccc2Br)CC1 as the compound, how does the Potency [1] read?
Answer: Its Potency is “inactive”.

Question: And the Potency [2]?
Answer: The Potency was “inactive”.

Question: And the Potency [3]?
Answer: The Potency was “inactive”.

Question: Which results are given for O=C(CSc1nc2ccccc2o1)N/N=C/c1ccc(O)c(O)c1?
Answer: Potency [1]: inactive; Potency [2]: inactive; Potency [3]: inactive

Question: With C#Cc1ccc([C@H]2C=C(C(=O)NCc3ccccc3)O[C@@H](OCC)[C@@H]2CCCO)cc1 as the compound, how does the Potency [1] read?
Answer: Its Potency is “inactive”.

Question: What about the Potency [2] of the same compound?
Answer: Its Potency is 37.9 µM (active).

Question: What about the Potency [3] of the same compound?
Answer: Its Potency is “inactive”.

Question: With O=c1c2ccccc2c(C=Nc2ccc(O)cc2)c(O)n1-c1nccs1 as the compound, how does the Potency [1] read?
Answer: Its Potency is “inactive”.

Question: What about the Potency [2] of the same compound?
Answer: Its Potency is “inactive”.

Question: What does the source list for Cc1ccc(C)c(Oc2nc3c(c(=O)n(C)c(=O)n3C)n2Cc2ccccc2)c1?
Answer: Potency [1]: inactive; Potency [2]: inactive; Potency [3]: inactive

Question: With COc1ccc(Cl)cc1NC(=O)COC(=O)c1cc(NS(=O)(=O)c2cccs2)ccc1O as the compound, how does the Potency [1] read?
Answer: Its Potency is “inactive”.

Question: And the Potency [2]?
Answer: The Potency was “inactive”.

Question: What about the Potency [3] of the same compound?
Answer: Its Potency is “inactive”.

Question: What does the source list for Cc1nn(C)cc1N1C(=O)c2cccc3c(N)ccc(c23)C1=O?
Answer: Potency [10]: 6.51 µM (active); Potency [1]: 112 µM (active); Potency [4]: 100 µM (active)

Question: Which Potency [1] does the source give for COc1ccccc1CN(C)C(=O)C(c1ccccc1)c1ccccc1 here?
Answer: Its Potency is “inactive”.

Question: What about the Potency [2] of the same compound?
Answer: Its Potency is “inactive”.

Question: And the Potency [3]?
Answer: The Potency was “inactive”.

Question: What does the source list for CN(CC(=O)Nc1ccc(Cl)c(C(F)(F)F)c1)C(=O)c1ccc2c(c1)OCCO2?
Answer: Potency [1]: inactive; Potency [2]: inactive; Potency [3]: inactive

Question: With COc1ccc(Cl)cc1C1CC(=O)Nc2cc3c(cc21)OCCO3 (stereo not given) as the compound, how does the Potency [1] read?
Answer: The Potency was “inactive”.

Question: What about the Potency [2] of the same compound?
Answer: The Potency was “inactive”.

Question: And the Potency [3]?
Answer: Its Potency is “inactive”.

Question: Which results are given for Clc1ccc(OCCn2c(-c3ccco3)nc3ccccc32)cc1?
Answer: Potency [1]: inactive; Potency [2]: inactive; Potency [3]: inactive
